Data from PubChem BioAssay (EPA / NIEHS).
Records with an inconclusive call do not appear. Activity calls are given as the source filed them. The calls were made as follows: active = hit-call score of the fitted dose curve at least 0.9, where 1 is the maximum; inconclusive = response in the unintended direction; inactive = score below 0.9.

Assays:
CDK2 (gene 1017) = CDK2 (gene 1017) (UniProt P24941); assay: NVS_ENZ_hCDK2: NovaScreen (NVS) Enzymatic Assay for human Cyclin-Cependent Kinase 2 (CDK2) (AID 2283144)
Experimental: (§1) NVS_ENZ_hCDK2 is a biochemical, single-readout assay that uses extracted gene-proteins in a cell-free assay. Measurements were taken 1 hour after chemical dosing in a 384-well plate.NVS_ENZ_hCDK2 is one of one assay component(s) measured or calculated from the NVS_ENZ_hCDK2 assay. It is designed to make measurements of enzyme activity, a form of enzyme reporter, as detected with fluorescence intensity signals by Fluorescence and electrophoretic mobility shift technology.Data from the assay component NVS_ENZ_hCDK2 was analyzed into 1 assay endpoint. This assay endpoint, NVS_ENZ_hCDK2, was analyzed in the positive analysis fitting direction relative to DMSO as the negative control and baseline of activity. Using a type of enzyme reporter, loss-of-signal activity can be used to understand changes in the enzymatic activity as they relate to the gene CDK2. Furthermore, this assay endpoint can be referred to as a primary readout, because this assay has produced multiple assay endpoints where this one serves a enzymatic activity function. To generalize the intended target to other relatable targets, this assay endpoint is annotated to the kinase intended target family, where the subfamily is serine/threonine kinase. […]

[1] = target: human Caspase 8 (CASP8), CASP8 (gene 841) (UniProt Q14790); assay: NVS_ENZ_hCASP8: NovaScreen (NVS) Enzymatic Assay for human Caspase 8 (CASP8) (AID 2283146)
Sequence of human Caspase 8 (CASP8), CASP8 (gene 841) (Q14790 whole entry, looked up): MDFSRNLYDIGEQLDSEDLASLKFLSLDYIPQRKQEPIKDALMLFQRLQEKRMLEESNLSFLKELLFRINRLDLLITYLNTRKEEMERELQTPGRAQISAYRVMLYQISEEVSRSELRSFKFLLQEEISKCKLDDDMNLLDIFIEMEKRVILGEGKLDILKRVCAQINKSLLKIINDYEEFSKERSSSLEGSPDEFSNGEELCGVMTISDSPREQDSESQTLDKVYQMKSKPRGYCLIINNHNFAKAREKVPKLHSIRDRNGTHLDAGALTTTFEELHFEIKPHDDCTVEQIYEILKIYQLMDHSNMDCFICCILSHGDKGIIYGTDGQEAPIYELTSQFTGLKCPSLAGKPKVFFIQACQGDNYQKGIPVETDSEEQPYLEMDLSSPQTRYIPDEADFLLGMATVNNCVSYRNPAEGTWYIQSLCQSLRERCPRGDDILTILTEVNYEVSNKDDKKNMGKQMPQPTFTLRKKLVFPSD
Experimental: NVS_ENZ_hCASP8 is a biochemical, single-readout assay that uses extracted gene-proteins from E. coli in a cell-free assay. Measurements were taken 1 hour after chemical dosing in a 96-well plate.NVS_ENZ_hCASP8 is one of one assay component(s) measured or calculated from the NVS_ENZ_hCASP8 assay. It is designed to make measurements of enzyme activity, a form of enzyme reporter, as detected with fluorescence intensity signals by Fluorescence technology.Data from the assay component NVS_ENZ_hCASP8 was analyzed into 1 assay endpoint. This assay endpoint, NVS_ENZ_hCASP8, was analyzed in the positive analysis fitting direction relative to DMSO as the negative control and baseline of activity. […] Furthermore, this assay endpoint can be referred to as a primary readout, because this assay has produced multiple assay endpoints where this one serves a enzymatic activity function. […]
Binding assays used specific radioligands (tritiated, iodinated) with non-radioactive competitive displacement ligands in agonist or antagonist protocols (as indicated) and various reference compounds and inhibitors to titrate specific binding to receptors and transporters. Most enzyme assays (CYPs, kinases, phosphatases, proteases, HDACs) used recombinant protein and specific substrates (fluorescence mostly, some colorimetric and radioactive) and inhibitors, followed by a biochemical separation of substrate and product. […]

[2] = target: human Casein Kinase 1-delta (CK1D), CSNK1D (gene 1453) (UniProt P48730); assay: NVS_ENZ_hCK1D: NovaScreen (NVS) Enzymatic Assay for human Casein Kinase 1-delta (CK1D) (AID 2283148)
Sequence of human Casein Kinase 1-delta (CK1D), CSNK1D (gene 1453) (P48730 whole entry, looked up): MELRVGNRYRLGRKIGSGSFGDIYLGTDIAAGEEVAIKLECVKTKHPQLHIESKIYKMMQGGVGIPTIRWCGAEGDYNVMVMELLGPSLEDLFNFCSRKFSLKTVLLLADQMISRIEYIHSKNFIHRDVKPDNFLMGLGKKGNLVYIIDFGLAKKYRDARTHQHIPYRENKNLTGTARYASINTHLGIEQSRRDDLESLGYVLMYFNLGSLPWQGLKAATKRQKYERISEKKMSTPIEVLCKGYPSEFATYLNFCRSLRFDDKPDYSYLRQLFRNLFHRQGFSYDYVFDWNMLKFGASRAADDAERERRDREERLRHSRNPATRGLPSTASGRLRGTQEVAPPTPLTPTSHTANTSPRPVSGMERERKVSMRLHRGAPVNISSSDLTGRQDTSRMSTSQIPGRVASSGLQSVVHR
How it was run: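 Recombinant human CK1-delta, cell-free; fluorescent substrate with electrophoretic mobility-shift separation of product, read 1 h after dosing. Single 25 uM duplicate screen, then concentration-response up to 50 uM; loss of signal vs DMSO.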

[3] = target: human Ephrin type-A Receptor 2 (EphA2), EPHA2 (gene 1969) (UniProt P29317); assay: NVS_ENZ_hEphA2: NovaScreen (NVS) Enzymatic Assay for human Ephrin type-A Receptor 2 (EphA2) (AID 2283155)
Sequence of human Ephrin type-A Receptor 2 (EphA2), EPHA2 (gene 1969) (P29317 whole entry, looked up): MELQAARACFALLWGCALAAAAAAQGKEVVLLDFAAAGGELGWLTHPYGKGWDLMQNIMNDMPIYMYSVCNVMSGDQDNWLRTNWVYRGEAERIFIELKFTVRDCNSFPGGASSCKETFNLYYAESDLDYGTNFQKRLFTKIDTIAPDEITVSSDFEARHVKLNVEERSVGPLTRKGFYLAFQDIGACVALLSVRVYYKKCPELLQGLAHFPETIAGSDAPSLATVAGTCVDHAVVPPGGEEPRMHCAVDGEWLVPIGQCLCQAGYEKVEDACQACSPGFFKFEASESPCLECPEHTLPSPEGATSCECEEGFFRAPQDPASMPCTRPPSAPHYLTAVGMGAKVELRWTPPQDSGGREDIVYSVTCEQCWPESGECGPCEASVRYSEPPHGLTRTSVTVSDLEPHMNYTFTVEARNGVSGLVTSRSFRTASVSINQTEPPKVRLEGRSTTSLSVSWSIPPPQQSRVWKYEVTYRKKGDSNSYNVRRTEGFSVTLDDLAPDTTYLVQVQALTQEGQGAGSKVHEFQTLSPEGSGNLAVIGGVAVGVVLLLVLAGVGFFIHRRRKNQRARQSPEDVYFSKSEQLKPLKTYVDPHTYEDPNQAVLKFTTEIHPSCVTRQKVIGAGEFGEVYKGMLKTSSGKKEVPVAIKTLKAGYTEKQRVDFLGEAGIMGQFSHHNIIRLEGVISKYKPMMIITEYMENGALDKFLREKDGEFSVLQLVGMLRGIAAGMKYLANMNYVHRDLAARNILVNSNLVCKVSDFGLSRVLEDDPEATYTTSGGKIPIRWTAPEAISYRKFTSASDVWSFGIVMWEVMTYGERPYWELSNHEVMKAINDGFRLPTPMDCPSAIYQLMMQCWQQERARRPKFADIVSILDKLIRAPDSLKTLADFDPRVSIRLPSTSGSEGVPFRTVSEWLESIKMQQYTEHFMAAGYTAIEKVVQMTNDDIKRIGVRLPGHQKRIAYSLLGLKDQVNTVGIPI
How it was run: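 Cell-free recombinant EphA2 kinase with specific substrate, 1 h, fluorescence with electrophoretic mobility-shift separation of substrate and product. Primary screen at 25 uM in duplicate; hits retested in singleton concentration-response up to 50 uM, referenced to DMSO.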

[4] = target: human Elastase, ELANE (gene 1991) (UniProt P08246); assay: NVS_ENZ_hElastase: NovaScreen (NVS) Enzymatic Assay for human Elastase (AID 2283153)
Sequence of human Elastase, ELANE (gene 1991) (P08246 whole entry, looked up): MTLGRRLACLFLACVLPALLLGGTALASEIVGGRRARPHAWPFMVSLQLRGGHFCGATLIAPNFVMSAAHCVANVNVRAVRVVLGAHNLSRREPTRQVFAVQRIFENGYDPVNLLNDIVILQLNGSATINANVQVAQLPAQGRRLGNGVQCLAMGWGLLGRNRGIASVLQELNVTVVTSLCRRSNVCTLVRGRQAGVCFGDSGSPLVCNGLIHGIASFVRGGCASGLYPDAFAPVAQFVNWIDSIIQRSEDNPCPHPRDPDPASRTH
How it was run: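 Cell-free elastase from human neutrophils, 1.5 h after dosing, activity read by absorbance. Primary screen in duplicate at 25 uM; hits (e.g., 30% inhibition) rerun in singleton concentration-response up to 50 uM, fitted versus DMSO.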

[5] = target: human Ephrin type-B Receptor 2 (EphB2), EPHB2 (gene 2048) (UniProt P29323); assay: NVS_ENZ_hEphB2: NovaScreen (NVS) Enzymatic Assay for human Ephrin type-B Receptor 2 (EphB2) (AID 2283156)
Sequence of human Ephrin type-B Receptor 2 (EphB2), EPHB2 (gene 2048) (P29323 whole entry, looked up): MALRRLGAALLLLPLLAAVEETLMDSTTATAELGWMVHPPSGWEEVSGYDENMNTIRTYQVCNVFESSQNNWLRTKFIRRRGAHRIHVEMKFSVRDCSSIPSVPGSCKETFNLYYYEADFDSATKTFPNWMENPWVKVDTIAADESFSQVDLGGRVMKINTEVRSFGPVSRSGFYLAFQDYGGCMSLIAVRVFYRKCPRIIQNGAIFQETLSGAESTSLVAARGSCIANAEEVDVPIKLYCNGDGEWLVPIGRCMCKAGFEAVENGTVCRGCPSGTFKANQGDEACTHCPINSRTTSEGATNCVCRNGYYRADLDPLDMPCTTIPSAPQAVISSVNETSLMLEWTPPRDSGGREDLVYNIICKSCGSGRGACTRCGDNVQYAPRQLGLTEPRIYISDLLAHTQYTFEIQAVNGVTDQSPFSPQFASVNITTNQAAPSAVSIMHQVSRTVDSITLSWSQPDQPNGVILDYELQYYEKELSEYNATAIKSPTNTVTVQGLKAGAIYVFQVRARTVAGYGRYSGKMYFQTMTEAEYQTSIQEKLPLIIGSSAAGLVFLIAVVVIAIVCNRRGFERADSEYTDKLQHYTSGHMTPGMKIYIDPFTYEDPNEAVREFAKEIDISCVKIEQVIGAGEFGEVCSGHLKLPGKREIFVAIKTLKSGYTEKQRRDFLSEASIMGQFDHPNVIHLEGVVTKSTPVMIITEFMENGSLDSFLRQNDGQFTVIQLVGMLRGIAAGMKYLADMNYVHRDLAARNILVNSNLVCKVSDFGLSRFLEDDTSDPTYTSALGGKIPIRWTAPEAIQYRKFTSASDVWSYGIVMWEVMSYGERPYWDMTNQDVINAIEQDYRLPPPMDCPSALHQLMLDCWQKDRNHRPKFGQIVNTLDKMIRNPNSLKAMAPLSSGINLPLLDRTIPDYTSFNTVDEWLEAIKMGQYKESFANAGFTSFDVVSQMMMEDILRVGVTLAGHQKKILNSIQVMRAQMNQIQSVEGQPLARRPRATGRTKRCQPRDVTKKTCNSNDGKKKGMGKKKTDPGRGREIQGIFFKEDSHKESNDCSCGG
Experimental: as §1, with “NVS_ENZ_hEphB2” for “NVS_ENZ_hCDK2”, “plate.NVS_ENZ_hEphB2” for “plate.NVS_ENZ_hCDK2”, “NVS_ENZ_hEphB2,” for “NVS_ENZ_hCDK2,”, “EPHB2.” for “CDK2.”, “receptor tyrosine” for “serine/threonine”

In the case of `CC(C)O.CC(C)O.OCCN(CCO)CCO.OCCN(CCO)CCO.[Ti]`, the AC50 (CDK2 (gene 1017)) is reported as 0.003 µM (active), the AC50 [1] is reported as 1.13 µM (active) and the AC50 [2] is reported as 10.8 µM (active).

`N#Cc1cccnc1` was tested, and the outcome (CDK2 (gene 1017)) was “inactive” and the outcome [3] was “inactive”.

With `CCCCCCCCCCCCc1cccc(S(=O)(=O)O)c1` the AC50 [2] was 28.6 µM (active), the AC50 [4] was 26.7 µM (active) and the outcome [5] was “inactive”.

With `O=C(O)C1(c2ccc3c(c2)OC[C@H](Cc2ccc(-c4ccccc4)cc2)[C@H]3O)CCCC1` the AC50 [4] was 17.7 µM (active).

In the case of `CCCCCCCCCCCCOS(=O)(=O)O`, the AC50 [3] is reported as 40.8 µM (active).
